Pf growth 96h – inhibits malaria parasite growth, 96 h; P. falciparum luciferase reporter growth, 96 h; Potency, µM (highest dose often 28.7 µM), without a hit: at the highest dose activity change, negative = inhibition, actives largely listed as inhibitors; 320,000 compounds, 6.9% hits; AID 504834; also: potency is read from the fitted curve at half-maximal effect; % is scaled to controls: 0 for no effect and ±100 for the full control effect
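Readout is luminescence from an integrated firefly luciferase in P. falciparum. Red cells, 2% hematocrit and 0.05% parasitemia final, were cultured with compound through two parasite generations (96 hours) at 37 C, 5% CO2.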
Pf growth 48h – inhibits P. falciparum growth in the first generation, 48 h | P. falciparum luciferase growth in erythrocytes, 48 h | Potency, µM (top dose mostly 28.7 µM), without a hit: top-dose activity change, negative = inhibition, actives largely listed as inhibitors | 310,000 compounds, 5.9% hits; also: potency is read from the fitted curve at half-maximal effect; % is scaled to controls: 0 for no effect and ±100 for the full control effect
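First compound was added to culture medium, then infected red cells at 0.1% parasitemia and 2% hematocrit (final). After incubation at 37 C under 5% CO2, luciferase detection reagent was dispensed and light output recorded.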
Cycloheximide cs – counter-screen hit for Shiga toxin inhibitors, cycloheximide; cell reporter, cycloheximide protein synthesis inhibition counterscreen; max response, %; 300,000 compounds, 12% hits; AID 2314; in the data active = max response mostly above about 13%, no sharp cut-off; inactive = mostly below about 14%; also: read at 38.3 µM for the half of the compounds with a filed dose; 0% is about no effect
Shiga inhibitor – blocks Shiga toxin action in Vero cells; Vero cells, Shiga toxin protein synthesis inhibition reporter; 290,000 compounds, 9.2% hits; inhibition, % at 38.7 µM; in the data active = inhibition mostly above about 28%, no sharp cut-off; inactive = mostly below about 43%; also: 0% is about no effect
Numbers without * were called inactive; ? = inconclusive; · = not tested or not shown; + = active, no number. A selection: hits, their analogues and other compounds. The true share with any hit is near 21%. Unless noted, calls follow the shape of the dose curve; as a rule, active = well fitted inhibition curve with a large enough effect; inconclusive = small, poorly fitted or top-dose-only effect, or another doubt; inactive = no such curve, though single readings can be large or run the other way.

SMILES | Pf growth 96h | Pf growth 48h | Cycloheximide cs | Shiga inhibitor
Nc1ccc(/C=C/C(=O)c2cccs2)cc1 | 35% | 321% | 40* | 68*
COc1cc2c(cc1NC(=O)COC(=O)C(CCSC)NC(=O)c1ccccc1Cl)oc1ccccc12 (stereo not given) | 81% | 36% | 15 | +
Cc1cccc(COCC(Cc2ccccc2)N2CCN(C(=O)c3cccc(Cl)c3)CCC2=O)c1 (stereo not given) | 12µM* | ? | -3 | -17
Fc1cccc(Cc2noc(CN3CCCCC3c3ccccn3)n2)c1 (stereo not given) | 8.3µM* | -24% | 35* | 82
O=C1C2C3C=CC(C3)C2C(=O)N1c1ccc2ccccc2c1 (stereo not given) | ? | 9% | 1 | 50
O=S(=O)(Nc1cccc(-c2cn3ccsc3n2)c1)c1ccc(F)cc1 | · | 0% | 25* | 106*
COc1cccc(C2=NOC(C(=O)N3CCN(C(=O)c4ccco4)CC3)C2)c1 (stereo not given) | 4% | 11% | -2 | 23
O=C(O)c1ccc2c(=O)n3c(nc2c1)/C(=C/c1ccccc1C(F)(F)F)CCCC3 | -25% | 1% | 4 | 10
COC(=O)c1c(C(=O)OC)c(-c2ccc(C)cc2)n2c1CS(=O)(=O)C2 | 1.7µM* | · | -6 | -3
O=S(=O)(c1ccccc1)N1CCN(C2CCN(Cc3ccccc3)CC2)CC1 | 0% | 0.1µM* | 1 | -14
Cc1nc(N)sc1C(=O)N/N=C/c1ccco1 | 10% | 9% | -4 | 2
Cc1cc(C)n(-c2nnc(NC34CC5CC(CC(C5)C3)C4)nn2)n1 | 2.9µM* | 3.3µM* | 37* | 21*
CCN(CC)CCCNC(=S)Nc1ccc(Br)cc1 | ? | 124% | 44* | 102*
CC1CCCCN1C(=O)CSc1nc(-c2ccccc2)cc(=O)[nH]1 (stereo not given) | 9% | -5% | -3 | -3
COc1ccc(N2CCN(CCCNC(=O)C(=O)c3c(C)n(C)c4ccccc34)CC2)cc1 | 15µM* | ? | 0 | -7
Cc1cccc(C)c1OCC(=O)NNC(=O)Nc1ccc(Cl)cc1 | 30% | · | 2 | -13
COc1ccc(NC(=O)Nc2cc(C)cc(C)c2)cn1 | 23% | -3% | 15 | 39
Cc1cc(C)n(Cc2nc3ccccc3n2C)n1 | 0% | 0% | -2 | 11
NCCCC[C@@H](C(=O)NCCCCCCCCCCC(=O)N1CCNCC1)n1cc(CCCC(=O)O)nn1 | 61% | -7% | · | ·
Cc1cc2ccccc2n1CCNC(=O)Cc1ccccc1 | ? | ? | -3 | 2
CCOC(=O)c1cnn2c(C)cc(-c3ccc(F)cc3)nc12 | 48% | 55% | 33* | 53
CCCn1ccnc1SCC(=O)Nc1c(C)n(C)n(-c2ccccc2)c1=O | -28% | ? | · | ·
Cc1cc2ccccc2n1CCNC(=O)c1ccc(S(=O)(=O)N2CCCCC2)cc1 | 1.7µM* | 2.1µM* | -2 | 13
N#CCN1CCC(c2cc(-c3ccco3)n[nH]2)CC1 | ? | -14% | -3 | 16
CCOC(=O)C1CCN(c2cc3c(cc2NC(=O)c2ccccc2)n(C)c(=O)n3C)CC1 | ? | ? | 0 | 11
SMILES | Pf growth 96h | Pf growth 48h | Cycloheximide cs | Shiga inhibitor
COc1cccc(NC(=O)Nc2cc(C)ccc2OC)c1 | 8% | 2% | 6 | -5
COc1cccc(Nc2nc(CN3CCOCC3)nc3sc4c(c23)CCCC4)c1 | ? | 15µM* | -3 | -8
C/C=C/c1cc(CN2CCN(c3ccc(OC)cc3)CC2)c(O)c(OC)c1 | ? | 1.5µM* | 2 | 2
COc1cc(C(=O)N2CCC(O)(c3ccccc3)CC2)cc(OC)c1OC | ? | · | -3 | -12
Cc1csc(=O)n1CC(=O)OCC(=O)Nc1ccc(F)c(F)c1 | 40% | 42% | · | ·
Cc1ccc(NC(=O)CC2C(=O)N(Cc3ccccc3)C(=S)N2NC(=O)c2ccccc2)c(C)c1 (stereo not given) | ? | ? | -4 | -10
CCOc1ccc(N(Cc2ccc(OC)c(OC)c2)C(=O)c2ccco2)cc1 | 15% | 12µM* | 9 | 49
COc1ccc(NC(=O)CCCN2C(=O)CN(C)C2=O)cc1Cl | 30% | 11% | · | ·
CC(=O)Nc1ccc(C(=O)N/C(=C/c2ccccc2)C(=O)Nc2cccc(C(=O)O)c2)cc1 | 20% | 3% | -3 | 1
O=C(O)CCN1CC2([N+](=O)[O-])C=CC(=O)C([N+](=O)[O-])(C1)C2CC(=O)c1ccccc1 (stereo not given) | 4% | -4% | -3 | 20
Cc1ccc(C)n1-c1ccc(C(=O)NN=C2CCCC2)cc1 | -17% | 11% | 8 | 26
CC(C)(C)C(=O)/C(=C\c1ccc([N+](=O)[O-])cc1)n1cncn1 | ? | 12µM* | -11 | -20
CCn1ncc2c(OCc3ccc(C#N)cc3)cc(C)nc21 | 15µM* | · | -2 | -18
Cc1ccc(NC(=O)CN2CCC(NC(=O)Cc3ccccc3)CC2)c(C)c1 | ? | 5% | -4 | -17
CCCc1cc(C(=O)Nc2ccccc2C(=O)OC)no1 | 12µM* | 4% | -3 | 12
O=C(Nc1nnc(-c2cccs2)o1)c1cccc(Oc2ccccc2)c1 | ? | · | 1 | 26
COC(=O)c1c[nH]n2c(=O)c(Cc3ccc(F)cc3Cl)c(C)nc12 | 1.5µM* | -5% | -1 | -17
COc1ccc(-c2noc(CN3CCOCC3)n2)cc1OC | 27% | 74% | 9 | 34
O=C(COc1nsnc1N1CCOCC1)Nc1ccc([N+](=O)[O-])cc1 | -22% | 5.2µM* | -2 | -18
COc1ccc(Nc2nc(N3CCOCC3)nc(N3CCOCC3)n2)c(OC)c1 | -17% | ? | 1 | ·
COC(=O)C1=C(C)NC(C)=C(C(=O)OC)C1/C=C/c1ccccc1 | ? | ? | -3 | -4
N#CCCN(C(=O)COC(=O)C1=NNC(=O)CC1)c1ccccc1 | 17% | ? | · | ·
Cc1cccn2cc(COc3cccc([N+](=O)[O-])c3)nc12 | 24% | 38% | 22* | 61*
Fc1ccc(CNC2CCN(Cc3ccccc3)CC2)cc1 | 1.2µM* | 9.3µM* | 13 | -6
Cc1ccc(C(=O)NC(=S)Nc2ccc(NC(=O)c3cccs3)cc2)cc1[N+](=O)[O-] | 9.3µM* | -1% | -2 | -3
SMILES | Pf growth 96h | Pf growth 48h | Cycloheximide cs | Shiga inhibitor
c1ccc2c(c1)nc(NCC1CCCO1)c1nnnn12 (stereo not given) | -11% | 11% | 21* | 58*
Cc1ccc(C2C3=C(CC(C)(C)CC3=O)N(CCN3CCOCC3)C3=C2C(=O)CC(C)(C)C3)cc1 | ? | 12µM* | 20 | -4
Cc1ccc(S(=O)(=O)N2CCN(C(=O)COC(=O)c3ccccn3)CC2)c(C)c1 | 7% | 1% | · | ·
O=C(NCc1ccc(Cl)cc1)C1CCN(c2nnc(N3CCCC3=O)s2)CC1 | 21% | 44% | -2 | 6
Cc1cc(-n2c(C)cc(C(=O)CSc3nnc4sc5ccccc5n34)c2C)no1 | 33% | -10% | 24* | 87*
Cc1ccc(NC(=O)c2cnn(-c3ccccc3)c2C)cc1 | 133% | 92% | 32* | ·
COc1cccc(OCCNC(=O)c2ccc(C)cc2)c1 | 33% | 29% | 27* | 40*
Cc1c(C)n(C)c2ccc(C(=O)NCCCN3CCCCC3C)cc12 (stereo not given) | 6.6µM* | -22% | -3 | -5
Cc1ccc(-n2cc(CN3CCN(Cc4nccn4C)CC3)c(-c3ccc(F)cc3)n2)cc1 | ? | 6.6µM* | 15* | 57
COC(=O)c1ccc(C)c(NC(=O)c2ccc(CN3CCc4ccccc4C3)cc2)c1 | 9.3µM* | -7% | 0 | -8
